Test results taken from PubChem BioAssay AID652054 (National Center for Advancing Translational Sciences (NCATS), 2013).
In all, about 360,000 compounds went through this assay and about 9,100 (2.5%) were called active. Roughly 4% stayed inconclusive and do not appear here. The sample as a whole holds a higher share of actives than the screen did. A number with no mark means an inactive call. Cut-off read from the data, not from the text of the source: active = max response below about -50%; inconclusive = no clear call, values can overlap the other calls; inactive = above that.

Molecular target: D(3) dopamine receptor (Homo sapiens) (UniProt P35462)
Assay: qHTS of D3 Dopamine Receptor Antagonist: qHTS
Conditions: D3R cells, DiscoveRx beta-arrestin luminescence, antagonist mode; stronger effect = lower value
Source text: D3 DARs represent a very important target for the treatment of several neuropsychiatric disorders. Indeed, one of the most promising therapeutic applications for the D3 DAR is in the area of addiction and related disorders. […] These findings have been observed with a number of addictive substances including cocaine, amphetamine, nicotine, and alcohol. […] Antagonism of the D3 DAR may also be therapeutic in the treatment of schizophrenia or psychosis. […] Since the D3 DAR is expressed in areas of the CNS associated with the control of mood and emotion, it has been hypothesized that selective antagonism of the D3 DAR may be effective in treating psychosis without inducing the motor side effects typically seen with D2 DAR antagonists.
This part of the project aims to discover novel antagonist.
NIH Chemical Genomics Center [NCGC]
NIH Molecular Libraries Probe Centers Network [MLPCN]
Assay Submitter (PI): David Sibley, NINDS
Freshly passaged cells are plated in 1536 well white, solid bottom plates at a density of 1500 cells/well in 3microl of complete media. After an overnight incubation at 37 degrees C in 5% CO2, cells are loaded with 23nl of test compound from the compound library (as well as dopamine controls) using a 1536 pintool and incubated at 37 degrees C for 90 minutes. Two microliters of DiscoveRx reagent is then added to all cells, and they are incubated for an additional 30 - 60 minutes at room temperature. Following incubation, luminescence is measured on a ViewLux CCD-based luminometer reader using a 20 sec exposure time.
% is set by controls: 0 for no effect and ±100 for the full control effect.

Chain of D(3) dopamine receptor (Homo sapiens) (P35462 whole entry, looked up): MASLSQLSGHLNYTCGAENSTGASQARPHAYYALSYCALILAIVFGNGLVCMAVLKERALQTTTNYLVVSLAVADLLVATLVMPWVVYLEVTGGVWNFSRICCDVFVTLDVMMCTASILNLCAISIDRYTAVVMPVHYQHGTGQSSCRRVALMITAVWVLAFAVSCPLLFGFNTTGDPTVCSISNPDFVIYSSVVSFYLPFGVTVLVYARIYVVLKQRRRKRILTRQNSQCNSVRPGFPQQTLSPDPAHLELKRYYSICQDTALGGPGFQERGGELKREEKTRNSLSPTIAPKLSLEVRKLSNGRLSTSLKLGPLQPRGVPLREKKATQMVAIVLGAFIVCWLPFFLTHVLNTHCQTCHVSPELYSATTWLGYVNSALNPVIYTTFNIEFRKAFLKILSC

Structure (SMILES) | max response, negative = inhibition
O=C(CSc1nc2cccc(F)c2c(=O)n1-c1ccccc1)Nc1ccc2c(c1)CCC2 | -3.93%
O=C(c1cccc(Cl)c1)N1CCN(Cc2ccccc2)CC1 | 7.13%
CC1(C)CC(=O)C2=C(C1)N=C1SCCC(=O)N1C2c1ccc(C(F)(F)F)cc1 (centres undefined) | -94.4% (active)
CCOC(=O)N1CCN(S(=O)(=O)c2ccc(OC)cc2)CC1 | 3.43%
COC(=O)[C@@]1(Sc2ccc(C)cc2)CC(=O)N(c2cccc(SC)c2)[C@@H]1c1ccccc1 | 3.45%
O=C(c1ccccc1)N1CCN(c2cc(-c3ccccc3)nc3cc(-c4cccc(Cl)c4)nn23)CC1 | 14.3%
Cc1cccc(CN2CCN(Cc3cnn(-c4ccccc4F)c3)CC2CCO)n1 (centres undefined) | -69% (active)
CCOC(=O)N1CCC(Nc2c(NCCN3CCN(c4cccc(Cl)c4)CC3)c(=O)c2=O)CC1 | 0.472%
CCN(C(=O)Nc1cccc2ccccc12)c1ccccc1 | -20.4%
O=C1[C@H]2[C@@H](c3ccc(F)cc3)N3C(=O)N(c4ccc(C(F)(F)F)cc4)C(=O)[C@@]3(Cc3ccccc3)[C@H]2C(=O)N1C1CCCCC1 | -13.4%
Cc1nc(C(F)(F)F)ccc1C(=O)N1CCC1(C)C(=O)NS(=O)(=O)c1ccc(F)cc1F (centres undefined) | 19.8%
COc1ccc2[nH]cc(/C=C(/C#N)S(=O)(=O)c3ccccc3)c2c1 | -50.9% (active)
CCC(=O)c1ccc(N2CCN(C(=O)c3cc([N+](=O)[O-])ccc3F)CC2)c(F)c1 | 15%
COc1ccc(C(CNC(=O)c2cccnc2SC)N2CCOCC2)cc1 (centres undefined) | -18.5%
CCOC(=O)C1CCCN(C(=O)c2ccc(N(C)C)cc2)CC1 (centres undefined) | 22.6%
O=C(c1ccccc1Oc1ccccc1)N1CCN(c2ccc(F)cc2)CC1 | 11.3%
O=C(OCc1ccccc1)N1CCC2CC1c1cc(N3CCN(S(=O)(=O)c4cc(Cl)cc(Cl)c4)CC3)ccc12 (centres undefined) | -1.81%
CCn1c(=O)cc(OCC(=O)NCCCN2CCN(c3cccc(Cl)c3)CC2)c2ccccc21 | -69.4% (active)
OCCN1CCN(c2ncnc3c2ncn3[C@H]2CN(Cc3ccco3)C[C@@H](CO)O2)CC1 | -7.83%
Cc1cc(C)n(-c2c(F)c(F)c(COC(=O)c3ccccc3)c(F)c2F)n1 | -2%
CC(=O)c1ccc(NC(=O)Nc2ccc([N+](=O)[O-])cc2C)cc1 | -18.2%
Cc1ccc(C)c(C(O)c2ncc(-c3cccc4ccccc34)[nH]2)c1 (centres undefined) | -3.53%
CCC(=O)N1CCCC1(C)C(=O)Nc1ccc2c(c1)CCN2C(C)=O (centres undefined) | 19.1%
O=C(NCCCN1CCN(c2ccccc2F)CC1)C1CCC(=O)N1C1CCCCC1 (centres undefined) | -78% (active)
Cn1nnnc1SCC(=O)N1CCN(C(c2ccccc2)c2ccccc2)CC1 | 2.83%
COc1ccccc1CNC(=O)CCCNS(=O)(=O)c1cccc2nsnc12 | -0.0929%
CCc1ccc(-c2nn(-c3ccccc3)cc2CSC(=N)N)cc1 | 6.38%

Structure (SMILES) | max response, negative = inhibition
O=C(c1ccco1)N1CCN(Cc2cccc(C(F)(F)F)c2)CC1 | 19.4%
C[C@@H]1CN([C@@H](C)CO)C(=O)CCCn2cc(nn2)CO[C@H]1CN(C)S(=O)(=O)c1ccc(-n2cccn2)cc1 | -5.35%
O=C1c2ccccc2-c2ccccc2NC1O (centres undefined) | 0%
CN(C)c1ccc(/C=N/Nc2cc(N3CCOCC3)nc(N3CCOCC3)n2)cc1 | -13.4%
CCOC(=O)C1=CC[C@@H](c2ccccc2)N(S(=O)(=O)c2ccc(C)cc2)[C@H]1c1cccc(OC)c1 | 11.2%
Cc1ccc(-c2nc3c(C)cc(Br)cn3c2Cc2ccccc2)cc1 | -0.352%
COC(=O)C[C@@H]1C=C[C@@H](NS(=O)(=O)c2cccc(OC)c2)[C@@H](CO)O1 | 3.79%
O=C(N/N=C/c1ccc(O)cc1)/C(=C/c1ccc([N+](=O)[O-])cc1)NC(=O)c1ccccc1 | -52.3% (active)
COC(=O)C(NC(=O)c1ccc(OC)cc1)(Nc1ncc(S(=O)(=O)c2ccc([N+](=O)[O-])cc2)s1)C(F)(F)F (centres undefined) | -81.6% (active)
CCOC(=O)C1CCN(C(=O)/C=C/c2cc(OC)c(OC)c(OC)c2)CC1 | 0.0271%
CS/C(=C\C(=O)c1ccco1)Nc1ccccc1Cl | 0.757%
CCN1CC=C2C(C#N)=C(N)C(C#N)(C#N)[C@H](c3ccoc3)[C@H]2C1 | -11.8%
CCOC(=O)C1CCN(C(=O)Nc2ccc(Cl)cc2)CC1 | 0%
C[C@H](CO)N1C[C@H](C)[C@H](CN(C)C(=O)c2ccncc2)OCc2ccccc2-c2c(n(C)c3ccccc23)C1=O | -9.27%
COc1ccc(S(=O)(=O)NC(=O)C2(C)CCN2C(=O)c2ccccc2CCc2ccccc2)cc1 (centres undefined) | -6.13%
CCOC1=C2CN(S(=O)(=O)c3ccc(C)cc3)[C@H](c3cccs3)C[C@H]2[C@H]2C(=O)N(c3ccccc3)C(=O)[C@H]2C1 | -26.5%
COc1ccc(NC(=O)Nc2cccc3cccnc23)cc1 | -66.6% (active)
CCCCCNC(=O)C1C(=O)Nc2ccccc2C(=O)N1C(C)(C)C (centres undefined) | -19.2%
COc1cccc(CN2CCC(C(=O)NC(c3ccc4c(c3)OCO4)c3ccccn3)CC2)c1 (centres undefined) | -21.6%
COC(=O)Cn1c2ccc(C)cc2c2nc(C)sc21 | -14.2%
COc1ccc(-c2nc3ccc(Br)cn3c2Cc2ccc(C)cc2)cc1OC | 33.3%
Nc1cc(=O)c2[nH]cnc2[nH]1 | 15.5%
COc1cc(C=NC2CCCCC2)ccc1O | 22%
Cc1cccc(C(=O)NC2CCN(CC(=O)Nc3cccc(Cl)c3)CC2)c1 | -13.9%
COCCCNc1nc2ccccc2nc1NS(=O)(=O)c1ccc(F)cc1 | 0.291%
Cc1cc(=O)oc(C)c1C(=O)NCCN(C)Cc1ccccc1 | -76.1% (active)
COc1ccc2cc(C3=CC(=O)C[C@H](c4ccc5c(c4)OCO5)C3)ccc2c1 | 6.05%
